# Measured values: PubChem BioAssay (NCATS)
# “And” between values parts separate entries of the source, which are not always exact repeats. Equal values may be shown once. Results filed as inconclusive are left out. Entries that show only a call come without a potency. The source made the active and inactive calls. Unless noted, calls follow the shape of the dose curve; as a rule, active = well fitted curve in the direction sought with a large enough effect; inconclusive = small, poorly fitted or top-dose-only effect, or another doubt; inactive = no such curve, though single readings can be large; an effect the other way counts as inactive or inconclusive.
# Tests used:
# [1] = Primary qHTS for small molecule stabilizers of the endoplasmic reticulum resident proteome: Secreted ER Calcium Modulated Protein (SERCaMP) assay (AID 1508630); conditions: SH-SY5Y GLuc-SERCaMP (Gaussia luciferase released on ER calcium loss) secretion, thapsigargin, luminescence; series mostly up to 38.4 µM
# Procedure, shortened: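 GLuc-SERCaMP-expressing SH-SY5Y cells, pretreated 16 h with compound, are challenged with thapsigargin to empty ER calcium stores; after 4 h, coelenterazine is added directly to the medium and luminescence is imaged.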
# [2] = target: Cytochrome P450 2D6 (Homo sapiens) (UniProt P10635); assay: Cytochrome P450 family 2 subfamily D member 6 (CYP2D6) small molecule antagonists: luciferase biochemical (cell-free) qHTS assay (AID 1645840; active = well fitted curve in the direction sought with a large enough effect in the repeat runs; an effect the other way counts as inactive or inconclusive; also: nearly all actives have a fitted effect of over 55% in size; also: potency is read from the fitted curve at half-maximal effect); conditions: P450-Glo CYP2D6 enzyme, luciferin luminescence, 1 h; series mostly up to 57.4 µM
# Chain of Cytochrome P450 2D6 (Homo sapiens) (P10635 whole entry, looked up): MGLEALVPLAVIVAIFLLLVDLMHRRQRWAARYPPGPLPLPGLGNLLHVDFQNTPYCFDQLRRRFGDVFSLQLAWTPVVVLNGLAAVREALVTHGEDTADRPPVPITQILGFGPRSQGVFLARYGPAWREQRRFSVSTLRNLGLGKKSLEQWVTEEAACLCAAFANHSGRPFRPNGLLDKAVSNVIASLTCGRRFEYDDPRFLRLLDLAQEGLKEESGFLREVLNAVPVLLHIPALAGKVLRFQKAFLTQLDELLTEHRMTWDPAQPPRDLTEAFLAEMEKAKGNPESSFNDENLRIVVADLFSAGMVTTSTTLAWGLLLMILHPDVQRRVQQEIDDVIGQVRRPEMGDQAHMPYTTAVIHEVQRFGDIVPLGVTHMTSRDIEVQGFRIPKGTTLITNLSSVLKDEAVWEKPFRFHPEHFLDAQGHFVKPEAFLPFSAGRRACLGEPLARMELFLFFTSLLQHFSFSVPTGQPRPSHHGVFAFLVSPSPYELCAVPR
# Procedure, shortened: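 P450-Glo luminescent screen: recombinant CYP2D6 enzyme–proluciferin substrate mix preincubated with compound 10 min at room temperature, then NADPH regeneration added for 1 h at room temperature. Detection reagent added for 20 min; luciferin light read as relative luminescence units.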
# [3] = target: Cytochrome P450 2C9 (Homo sapiens) (UniProt P11712); assay: Cytochrome P450 family 2 subfamily C member 9 (CYP2C9) small molecule antagonists: luciferase biochemical (cell-free) qHTS assay (AID 1645842; active = well fitted curve in the direction sought with a large enough effect in the repeat runs; an effect the other way counts as inactive or inconclusive; also: nearly all actives have a fitted effect of over 55% in size; also: potency is read from the fitted curve at half-maximal effect); conditions: P450-Glo CYP2C9 enzyme assay, luciferin luminescence; series mostly up to 57.4 µM
# Chain of Cytochrome P450 2C9 (Homo sapiens) (P11712 whole entry, looked up): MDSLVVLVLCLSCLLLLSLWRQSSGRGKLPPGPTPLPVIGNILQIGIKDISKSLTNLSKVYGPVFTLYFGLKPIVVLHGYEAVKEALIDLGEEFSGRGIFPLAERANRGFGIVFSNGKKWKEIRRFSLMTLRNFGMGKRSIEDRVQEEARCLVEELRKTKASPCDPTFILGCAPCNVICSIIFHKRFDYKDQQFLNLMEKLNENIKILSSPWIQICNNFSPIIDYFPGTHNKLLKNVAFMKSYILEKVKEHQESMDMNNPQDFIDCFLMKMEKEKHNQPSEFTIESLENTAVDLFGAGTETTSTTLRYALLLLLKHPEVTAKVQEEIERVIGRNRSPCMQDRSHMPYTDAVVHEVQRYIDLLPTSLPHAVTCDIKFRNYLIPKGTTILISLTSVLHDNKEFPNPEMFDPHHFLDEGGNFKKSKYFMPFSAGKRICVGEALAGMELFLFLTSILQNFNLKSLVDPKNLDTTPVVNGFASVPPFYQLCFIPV
# Procedure, shortened: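 Luminescence, after 20 min with luciferin detection reagent, reflected CYP2C9 turnover during a 1 h NADPH-driven reaction at 37C. Enzyme-substrate mix contained 0.4% bovine serum albumin and was preincubated with compound 10 min at room temperature.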
# Papain (Carica papaya) = Papain (Carica papaya) (UniProt P00784); assay: Primary qHTS assay for inhibitors of the protease papain (AID 1645873); conditions: papain Z-FR-AMC cleavage, AMC fluorescence; series mostly up to 49.8 µM;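 also: papain turnover of Z-FR-AMC read as the AMC fluorescence gain over 10 min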
# Chain of Papain (Carica papaya) (P00784 whole entry, looked up, the tested form may be a part): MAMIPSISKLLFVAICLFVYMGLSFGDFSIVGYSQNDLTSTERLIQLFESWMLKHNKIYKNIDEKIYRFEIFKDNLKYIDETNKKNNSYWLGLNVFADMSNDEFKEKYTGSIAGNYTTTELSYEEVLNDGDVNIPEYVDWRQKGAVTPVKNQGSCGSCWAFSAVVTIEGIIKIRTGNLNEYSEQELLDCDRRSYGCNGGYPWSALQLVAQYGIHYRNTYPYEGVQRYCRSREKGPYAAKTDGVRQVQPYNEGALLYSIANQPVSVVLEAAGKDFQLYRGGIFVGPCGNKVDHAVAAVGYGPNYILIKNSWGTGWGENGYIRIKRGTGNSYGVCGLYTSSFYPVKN
# [4] = Primary qHTS for inhibitors of nuclear receptor binding SET domain protein 2 (NSD2) in an isogenic RCH-ACV NSD2 p.E1099K mutant (9B) (AID 1645876); conditions: RCH-ACV NSD2 E1099K (9B) viability, CellTiter-Glo, 72 h; series mostly up to 44.9 µM; also: nearly all actives have a fitted effect of over 70% in size; also: potency is read from the fitted curve at half-maximal effect
# [5] = Primary qHTS for inhibitors of nuclear receptor binding SET domain protein 2 (NSD2) in an RCH-ACV wild type WT cells (2C) (AID 1645877); conditions: RCH-ACV (leukaemia line) NSD2 WT (2C) viability, CellTiter-Glo, 72 h; series mostly up to 44.9 µM; also: nearly all actives have a fitted effect of over 70% in size; also: potency is read from the fitted curve at half-maximal effect
# [6] = A High-Content qHTS Against Drug Library for the Identification of Small Molecules that Inhibit DYT1 Early Onset Primary Dystonia-Associated Cell Pathology (AID 1645839; calls by dose curve; also: potency is read from the fitted curve at half-maximal effect); conditions: HEK293 Flp-In EGFP-delE TorsinA, punctate imaging, 48 h; series mostly up to 46.1 µM
# Procedure, shortened: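 Readout: %pathology, the punctate EGFP-TorsinA distribution from imaging, as the primary channel and cell count as the toxicity counterscreen. HEK293 Flp-In cells expressing delE TorsinA were induced with tetracycline and treated with compound for 48 h.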
# [7] = target: Rap guanine nucleotide exchange factor 3 (Homo sapiens) (UniProt O95398); assay: Confirmatory qHTS for agonist of cAMP-regulated guanine nucleotide exchange factor 3 (EPAC1) (AID 1645881); conditions: EPAC1 Rap1B BODIPY-GDP exchange fluorescence; series mostly up to 154 µM; also: nearly all actives have a fitted effect of over 75% in size; also: potency is read from the fitted curve at half-maximal effect
# Chain of Rap guanine nucleotide exchange factor 3 (Homo sapiens) (O95398 whole entry, looked up): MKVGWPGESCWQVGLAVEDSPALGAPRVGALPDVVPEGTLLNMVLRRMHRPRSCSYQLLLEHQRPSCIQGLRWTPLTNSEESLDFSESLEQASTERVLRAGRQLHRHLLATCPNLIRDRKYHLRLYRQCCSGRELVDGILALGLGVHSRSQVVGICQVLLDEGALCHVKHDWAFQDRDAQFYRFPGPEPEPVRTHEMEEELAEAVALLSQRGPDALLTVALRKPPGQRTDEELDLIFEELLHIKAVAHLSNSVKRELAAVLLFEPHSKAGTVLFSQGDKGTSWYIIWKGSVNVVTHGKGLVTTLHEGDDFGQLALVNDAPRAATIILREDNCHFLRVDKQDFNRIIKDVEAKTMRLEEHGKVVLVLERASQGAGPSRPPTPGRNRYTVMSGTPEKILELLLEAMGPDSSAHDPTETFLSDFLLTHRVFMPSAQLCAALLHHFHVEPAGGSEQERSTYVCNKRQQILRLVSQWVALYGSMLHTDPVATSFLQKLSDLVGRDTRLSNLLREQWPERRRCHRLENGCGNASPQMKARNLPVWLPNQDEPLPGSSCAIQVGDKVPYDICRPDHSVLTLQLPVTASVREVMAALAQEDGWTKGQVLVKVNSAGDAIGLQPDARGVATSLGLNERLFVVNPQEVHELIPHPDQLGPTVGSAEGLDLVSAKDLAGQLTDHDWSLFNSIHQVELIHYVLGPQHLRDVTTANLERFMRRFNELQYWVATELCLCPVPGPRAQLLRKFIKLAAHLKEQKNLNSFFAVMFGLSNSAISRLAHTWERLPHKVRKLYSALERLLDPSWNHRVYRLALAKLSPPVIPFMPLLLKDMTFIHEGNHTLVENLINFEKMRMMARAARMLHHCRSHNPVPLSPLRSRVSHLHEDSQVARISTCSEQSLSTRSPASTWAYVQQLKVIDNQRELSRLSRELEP
# [8] = target: Rap guanine nucleotide exchange factor 4 (Homo sapiens) (UniProt Q8WZA2); assay: Confirmatory qHTS for antagonist of cAMP-regulated guanine nucleotide exchange factor 4 (EPAC2) (AID 1645885); conditions: EPAC2 Rap1B-BODIPY-GDP exchange fluorescence, biochemical; series mostly up to 114 µM; also: nearly all actives have a fitted effect of over 25% in size; also: potency is read from the fitted curve at half-maximal effect
# Chain of Rap guanine nucleotide exchange factor 4 (Homo sapiens) (Q8WZA2 whole entry, looked up): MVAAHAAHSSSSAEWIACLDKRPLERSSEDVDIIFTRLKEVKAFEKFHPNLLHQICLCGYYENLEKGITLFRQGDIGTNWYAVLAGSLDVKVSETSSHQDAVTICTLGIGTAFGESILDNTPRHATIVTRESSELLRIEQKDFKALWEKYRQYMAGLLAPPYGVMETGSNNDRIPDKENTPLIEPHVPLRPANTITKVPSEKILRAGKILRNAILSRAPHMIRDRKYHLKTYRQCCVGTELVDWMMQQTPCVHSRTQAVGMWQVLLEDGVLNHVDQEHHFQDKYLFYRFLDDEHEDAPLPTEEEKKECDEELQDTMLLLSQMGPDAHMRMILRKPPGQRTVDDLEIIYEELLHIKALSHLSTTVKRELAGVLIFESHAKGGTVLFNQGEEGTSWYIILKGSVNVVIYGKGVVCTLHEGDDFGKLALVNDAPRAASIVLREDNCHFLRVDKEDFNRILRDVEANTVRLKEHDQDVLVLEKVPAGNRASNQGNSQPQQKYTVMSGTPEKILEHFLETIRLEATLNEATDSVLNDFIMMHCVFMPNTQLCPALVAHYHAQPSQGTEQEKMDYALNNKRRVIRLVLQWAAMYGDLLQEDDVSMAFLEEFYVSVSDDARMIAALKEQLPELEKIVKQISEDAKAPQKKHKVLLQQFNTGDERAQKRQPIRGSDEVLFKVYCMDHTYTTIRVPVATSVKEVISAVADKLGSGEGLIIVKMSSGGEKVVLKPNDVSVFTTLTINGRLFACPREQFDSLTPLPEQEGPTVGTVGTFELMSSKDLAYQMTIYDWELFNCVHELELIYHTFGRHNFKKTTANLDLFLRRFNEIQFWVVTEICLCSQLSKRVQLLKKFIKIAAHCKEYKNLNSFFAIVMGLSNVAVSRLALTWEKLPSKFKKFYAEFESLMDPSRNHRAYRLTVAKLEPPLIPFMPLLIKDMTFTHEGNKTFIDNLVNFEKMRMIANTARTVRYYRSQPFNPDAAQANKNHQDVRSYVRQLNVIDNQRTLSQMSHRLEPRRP
# [9] = target: Rap guanine nucleotide exchange factor 4 (Homo sapiens) (UniProt Q8WZA2); assay: Confirmatory qHTS for agonist of cAMP-regulated guanine nucleotide exchange factor 4 (EPAC2) (AID 1645884); conditions: EPAC2 GEF activity, Rap1B-BODIPY-GDP fluorescence; series mostly up to 154 µM;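 also: nucleotide exchange releases bodipy-GDP from Rap1 and this lowers its fluorescence; nearly all actives have a fitted effect of over 65% in size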
# [10] = target: Rap guanine nucleotide exchange factor 3 (Homo sapiens) (UniProt O95398); assay: Counterscreen qHTS for agonist of cAMP-regulated guanine nucleotide exchange factor 3 (EPAC1) (AID 1645889); conditions: EPAC1 Rap1B-BODIPY-GDP exchange, fluorescence; series mostly up to 154 µM; also: nearly all actives have a fitted effect of over 40% in size
# Procedure, shortened: (§1)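 Measured: fluorescence of BODIPY-GDP bound to Rap1B, which falls as exchange proceeds. Conditions include 50 uM competing GDP, 5 and 30 min reads, and a later cAMP challenge for antagonist detection.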
# [11] = target: Cytochrome P450 3A4 (Homo sapiens) (UniProt P08684); assay: Cytochrome P450 family 3 subfamily A member 4 (CYP3A4) small molecule antagonists: luciferase qHTS assay (AID 1645841; active = well fitted curve in the direction sought with a large enough effect in the repeat runs; an effect the other way counts as inactive or inconclusive; also: nearly all actives have a fitted effect of over 45% in size); conditions: P450-Glo CYP3A4 enzyme assay, luciferin luminescence; series mostly up to 57.4 µM
# Chain of Cytochrome P450 3A4 (Homo sapiens) (P08684 whole entry, looked up): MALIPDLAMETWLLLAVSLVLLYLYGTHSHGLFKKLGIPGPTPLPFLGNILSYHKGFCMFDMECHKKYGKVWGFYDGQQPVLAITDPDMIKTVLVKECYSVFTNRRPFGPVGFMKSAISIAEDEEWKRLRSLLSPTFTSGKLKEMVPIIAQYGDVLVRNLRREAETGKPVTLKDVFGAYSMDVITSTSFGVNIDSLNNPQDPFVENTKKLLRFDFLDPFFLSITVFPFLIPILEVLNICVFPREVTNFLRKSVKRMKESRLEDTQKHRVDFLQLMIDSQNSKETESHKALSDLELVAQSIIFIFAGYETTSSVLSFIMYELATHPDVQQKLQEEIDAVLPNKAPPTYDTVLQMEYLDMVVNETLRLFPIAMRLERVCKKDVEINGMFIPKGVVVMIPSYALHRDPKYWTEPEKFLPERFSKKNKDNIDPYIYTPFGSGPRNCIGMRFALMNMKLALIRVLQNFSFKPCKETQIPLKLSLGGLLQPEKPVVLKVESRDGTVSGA
# Procedure, shortened: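 P450-Glo CYP3A4 enzyme with proluciferin substrate was preincubated with DMSO-dissolved compounds for 10 min at room temperature. NADPH regeneration solution started a 1 h reaction. Detection reagent stopped it, and luminescence was read after 20 min.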
# [12] = target: Rap guanine nucleotide exchange factor 3 (Homo sapiens) (UniProt O95398); assay: Confirmatory qHTS for antagonist of cAMP-regulated guanine nucleotide exchange factor 3 (EPAC1) (AID 1645880); conditions: EPAC1 Rap1B-BODIPY-GDP exchange, fluorescence; series mostly up to 115 µM; also: nearly all actives have a fitted effect of over 55% in size
# Procedure, shortened: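 Nucleotide exchange uses 100 nM EPAC1, 250 nM RAP1B-BODIPY-GDP and 50 uM GDP, with compounds in a concentration-titration series. After 5 min at room temperature, fluorescence (480 nm ex/540 nm em) is read every 5 min for 30 min. Data are normalized to control ATA and DMSO.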
# [13] = target: Rap guanine nucleotide exchange factor 3 (Homo sapiens) (UniProt O95398); assay: Counterscreen qHTS for antagonist of cAMP-regulated guanine nucleotide exchange factor 3 (EPAC1) (AID 1645888); conditions: Rap1B-BODIPY-GDP nucleotide exchange, fluorescence; series mostly up to 154 µM;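 also: fluorescence loss as bound BODIPY-GDP is released from Rap1B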
# Procedure, shortened: as §1
structure (smiles),measurement,setting,value
CCCCCCCC/C=C\CCCCCCCC(=O)NCc1ccc(O)c(OC)c1,Potency,[1],inactive
same,Potency,[2],inactive
same,Potency,[3],1.1 µM (active) and 1.69 µM (active)
same,Potency,Papain (Carica papaya),inactive
same,Potency,[4],2.66 µM (active)
same,Potency,[5],3.35 µM (active)
CC(=O)Oc1cc(C(C)C)c(OCCN(C)C)cc1C,Potency,[6],inactive
same,Potency,[2],8.71 µM (active)
same,Potency,[3],inactive
same,Potency,Papain (Carica papaya),inactive
same,Potency,[4],inactive
same,Potency,[5],inactive
CCN(CC)CCOCCOC(=O)C1(c2ccccc2)CCCC1,Potency,[6],inactive
same,Potency,[3],inactive
same,Potency,Papain (Carica papaya),inactive
same,Potency,[4],inactive
COc1cc2c(cc1OC)-c1cc(=Nc3c(C)cc(C)cc3C)n(C)c(=O)n1CC2,Potency,[2],12.3 µM (active)
same,Potency,[3],0.49 µM (active)
same,Potency,[4],15 µM (active)
same,Potency,[5],15 µM (active)
same,Potency,[7],inactive
same,Potency,[8],44.1 µM (active)
CCOC(=O)C1=C(C)NC(C)=C(C(=O)OC)C1c1cccc(Cl)c1Cl (stereo unspecified),Potency,[1],inactive
same,Potency,[7],inactive
same,Potency,[9],inactive
same,Potency,[8],49.4 µM (active) and 47.8 µM (active)
same,outcome,[10],inactive
CC(C)COCC(CN(Cc1ccccc1)c1ccccc1)N1CCCC1 (stereo unspecified),Potency,[1],inactive
same,Potency,[2],0.0347 µM (active)
same,Potency,Papain (Carica papaya),inactive
same,Potency,[4],2.99 µM (active) and 16.6 µM (active)
same,Potency,[5],4.22 µM (active) and 16.6 µM (active)
CN(C)CCCN1c2ccccc2Sc2ccc(C(F)(F)F)cc21,Potency,[1],inactive
same,Potency,[2],0.0977 µM (active)
same,Potency,[3],inactive
same,Potency,Papain (Carica papaya),inactive
same,Potency,[4],21.1 µM (active)
same,Potency,[5],18.8 µM (active)
Cc1cc(C)c(/C=C2\C(=O)Nc3ccccc32)[nH]1,Potency,[6],inactive
same,Potency,[2],inactive
same,Potency,[3],9.77 µM (active)
same,Potency,Papain (Carica papaya),inactive
same,Potency,[4],inactive
same,Potency,[5],inactive
CCCCNc1c(C(=O)OCC)c(C)nc2c1cnn2CC,Potency,[6],inactive
same,Potency,Papain (Carica papaya),inactive
O=C(O)CP(=O)(O)O,Potency,[6],inactive
same,Potency,[2],inactive
same,Potency,Papain (Carica papaya),inactive
same,Potency,[4],inactive
same,Potency,[5],inactive
COC(=O)C1=C(C)NC(C)=C(C(=O)OCCN(C)Cc2ccccc2)C1c1cccc([N+](=O)[O-])c1 (stereo unspecified),Potency,Papain (Carica papaya),inactive
same,Potency,[5],23.7 µM (active)
same,Potency,[7],inactive
same,Potency,[9],inactive
C[C@]12CC[C@@H]3c4ccc(O)cc4C[C@@H](CCCCCCCCCS(=O)CCCC(F)(F)C(F)(F)F)[C@H]3[C@@H]1CC[C@@H]2O (stereo partly specified),Potency,[1],inactive
same,Potency,[2],inactive
same,Potency,[3],1.38 µM (active)
same,Potency,Papain (Carica papaya),inactive
same,Potency,[4],inactive
same,Potency,[5],inactive
COCCOC(=O)C1=C(C)NC(C)=C(C(=O)OC(C)C)C1c1cccc([N+](=O)[O-])c1 (stereo unspecified),Potency,[1],inactive
same,Potency,Papain (Carica papaya),inactive
same,Potency,[4],inactive
same,Potency,[5],inactive
same,Potency,[7],inactive
same,Potency,[8],49.4 µM (active)
COc1ccc(CCN(C)CCCC(C#N)(c2cc(OC)c(OC)c(OC)c2)C(C)C)cc1OC (stereo unspecified),Potency,[1],inactive
same,Potency,[6],inactive
same,Potency,Papain (Carica papaya),inactive
same,Potency,[5],15 µM (active)
COC(=O)C1=C(C)NC(C)=C(C(=O)OC(C)(C)CN(C)CCC(c2ccccc2)c2ccccc2)C1c1cccc([N+](=O)[O-])c1 (stereo unspecified),Potency,[6],10 µM (active)
same,Potency,[2],2.75 µM (active)
same,Potency,[3],1.95 µM (active)
same,Potency,Papain (Carica papaya),inactive
CN/C(=C\[N+](=O)[O-])NCCSCc1ccc(CN(C)C)o1,Potency,[6],inactive
same,Potency,[2],15.5 µM (active)
same,Potency,[4],inactive
same,Potency,[5],inactive
CC(C)[N+](C)(CCOC(=O)C1c2ccccc2Oc2ccccc21)C(C)C,Potency,[6],inactive
same,Potency,[2],0.309 µM (active)
same,Potency,[3],inactive
same,Potency,Papain (Carica papaya),inactive
same,Potency,[4],inactive
same,Potency,[5],inactive
Nc1ncn([C@@H]2O[C@H](CO)[C@@H](O)[C@H]2O)c(=O)n1,Potency,[1],inactive
same,Potency,[2],inactive
same,outcome,[11],inactive
same,Potency,Papain (Carica papaya),inactive
same,Potency,[4],10.5 µM (active)
same,Potency,[5],9.34 µM (active)
CC(=O)[C@]1(O)Cc2c(O)c3c(c(O)c2[C@@H](O[C@H]2C[C@H](N)[C@H](O)[C@H](C)O2)C1)C(=O)c1ccccc1C3=O,Potency,[1],inactive
same,Potency,[2],17.4 µM (active)
same,Potency,Papain (Carica papaya),inactive
same,Potency,[4],0.8 nM (active) and 41.7 nM (active)
same,Potency,[5],0.9 nM (active) and 37.2 nM (active)
same,outcome,[12],inactive
same,Potency,[7],63 µM (active) and 70.6 µM (active)
same,Potency,[8],inactive
COCC(=O)O[C@]1(CCN(C)CCCc2nc3ccccc3[nH]2)CCc2cc(F)ccc2[C@@H]1C(C)C,Potency,[1],inactive
same,Potency,[2],0.049 µM (active)
same,Potency,[3],inactive
same,Potency,[4],10.6 µM (active)
same,Potency,[5],9.44 µM (active)
COc1cc(Cc2cnc(N)nc2N)cc(OC)c1OC,Potency,[6],inactive
same,Potency,[2],inactive
same,outcome,[12],inactive
same,Potency,[7],inactive
same,Potency,[9],inactive
same,Potency,[8],inactive
same,outcome,[13],inactive
same,outcome,[10],inactive
CCNC(=O)N1CCN(CCCC(c2ccc(F)cc2)c2ccc(F)cc2)CC1,Potency,[3],inactive
same,Potency,Papain (Carica papaya),inactive
Cc1ccc(Cl)c(Nc2ccccc2C(=O)O)c1Cl,Potency,[1],inactive
same,Potency,[2],inactive
